Laboratory results reported in PubChem BioAssay.
The source made the active and inactive calls. Unless noted, no rule for the calls is given here.

How the values were obtained:
[1] = A549 cell viability effects, profiling panel, calcein-AM fluorescence, 48 h, basal (AID 1162); conditions: higher = more signal; also: test concentration not given here
[2] = adipocyte viability effects, profiling panel, cell-based, 3T3-L1 adipocytes, calcein-AM fluorescence, 48 h, basal (AID 1163); conditions: 3T3-L1 adipocytes viability, higher = more signal; also: test concentration not given here
[3] = HepG2 cell viability effects, profiling panel, calcein-AM fluorescence, 48 h, basal (AID 1164); conditions: higher = more signal; also: test concentration not given here
[4] = MM1S cell viability effects, profiling panel, calcein-AM fluorescence, 48 h, basal (AID 1165); conditions: higher = more signal;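 also: viability of MM1S multiple myeloma cells under basal unstimulated conditions; test concentration not given here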
[5] = basal RPMI8226 viability, no added stimulus, profiling panel, cell-based, calcein-AM fluorescence, 48 h, PK04 Diversity Set (AID 1166); conditions: RPMI8226 myeloma viability, higher = more signal;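 also: cells grown under basal conditions without added stimulus; test concentration not given here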
[6] = basal HepG2 mitochondrial membrane potential changes, profiling panel, cell-based, JC-1 fluorescence, 24 h, 100 nL compound (AID 1167); conditions: higher = more signal; also: test concentration not given here
[7] = basal 3T3-L1 adipocyte mitochondrial potential changes, profiling panel, cell-based, JC-1 fluorescence, 3T3-L1 adipocytes, 24 h, 100 nL compound (AID 1168); conditions: JC-1 mitochondrial fluorescence, higher = more signal, called active from +8 up or from −8 down; also: test concentration not given here
[8] = basal RPMI8226 mitochondrial membrane potential changes, profiling panel, cell-based, JC-1 fluorescence, 24 h, 100 nL compound (AID 1169); conditions: RPMI8226 myeloma, JC-1 mitochondrial potential fluorescence, higher = more signal; also: test concentration not given here
[9] = basal MM1S mitochondrial membrane potential changes, profiling panel, cell-based, JC-1 fluorescence, 24 h, 100 nL compound (AID 1170); conditions: higher = more signal; also: test concentration not given here
[10] = A549 lung cancer cell viability effects, profiling panel, resazurin fluorescence, 24 h, PK04 Diversity Set (AID 1171); conditions: higher = more signal, called active from +8 up or from −8 down; also: test concentration not given here
[11] = HepG2 liver cancer cell viability effects, profiling panel, resazurin fluorescence, 24 h, PK04 Diversity Set (AID 1172); conditions: higher = more signal; also: test concentration not given here
[12] = basal S. cerevisiae growth modulation, no modifier, primary screen, OD600, strain BY4716, 24 h, basal condition (AID 1173); conditions: OD600, 24 h, higher = more signal, called active from +8 up or from −8 down
[13] = MM1S myeloma cell viability, profiling panel, resazurin fluorescence, basal, 24 h, PK04 Diversity Set (AID 1174); conditions: higher = more signal, called active from +8 up or from −8 down;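 also: MM1S multiple myeloma cell line; test concentration not given here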
[14] = target: Dihydroorotate dehydrogenase (quinone), mitochondrial (Plasmodium falciparum (isolate 3D7)) (UniProt Q08210); assay: PfDHODH enzyme inhibitors, primary screen, biochemical, C-terminal His tag, absorbance 600 nm (AID 1175); conditions: DCIP absorbance 600 nm, higher = more signal, called active from +8 up or from −8 down;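 also: recombinant parasite enzyme with a five histidine tag at its C terminus; test concentration not given here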
[15] = P. aeruginosa biofilm formation inhibitors, primary screen, strain PAO1, LB-PBS medium, absorbance 600 nm (AID 1176); also: test concentration not given here; conditions: P. aeruginosa PAO1 growth/biofilm, A600, 12 h; higher = more signal
[16] = S. cerevisiae RM11-1a growth modifiers, primary screen, strain RM11-1a, OD600, basal, 24 h (AID 1177); conditions: OD600, 24 h, higher = more signal, called active from +8 up or from −8 down;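 also: cultures grown under basal conditions with no added stressor; test concentration not given here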
[17] = E. coli acrAB mutant growth effects, primary screen, E. coli filamentation inducers, strain DRC39, OD650, 24 h (AID 1178); conditions: higher = more signal, called active from +8 up or from −8 down;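 also: growth measured as culture turbidity by optical density at 650 nm; test concentration not given here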
[18] = E. coli acrAB mutant growth effects, primary screen, E. coli filamentation inducers, strain DRC39, OD650, 48 h (AID 1179);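 also: screen aims at cell division blockers that make cells filament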; conditions: E. coli DRC39 delta-acrAB growth, higher = more signal, called active from +8 up or from −8 down
[19] = RPMI8226 myeloma cell viability, profiling panel, resazurin fluorescence, basal, 24 h, PK04 Diversity Set (AID 1180); conditions: higher = more signal;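 also: RPMI8826 multiple myeloma cell line at 5000 cells per well; test concentration not given here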
[20] = target: E3 ubiquitin-protein ligase XIAP (Homo sapiens) (UniProt P98170); assay: XIAP binders, primary screen, biophysical, small-molecule microarray, fluorescence 635 nm (AID 1181); conditions: small-molecule microarray binding, higher = more signal;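 also: score merges 667 nm emission and signal to noise over triplicate slides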
E3 ubiquitin-protein ligase XIAP (Homo sapiens), sequence (P98170 whole entry, looked up): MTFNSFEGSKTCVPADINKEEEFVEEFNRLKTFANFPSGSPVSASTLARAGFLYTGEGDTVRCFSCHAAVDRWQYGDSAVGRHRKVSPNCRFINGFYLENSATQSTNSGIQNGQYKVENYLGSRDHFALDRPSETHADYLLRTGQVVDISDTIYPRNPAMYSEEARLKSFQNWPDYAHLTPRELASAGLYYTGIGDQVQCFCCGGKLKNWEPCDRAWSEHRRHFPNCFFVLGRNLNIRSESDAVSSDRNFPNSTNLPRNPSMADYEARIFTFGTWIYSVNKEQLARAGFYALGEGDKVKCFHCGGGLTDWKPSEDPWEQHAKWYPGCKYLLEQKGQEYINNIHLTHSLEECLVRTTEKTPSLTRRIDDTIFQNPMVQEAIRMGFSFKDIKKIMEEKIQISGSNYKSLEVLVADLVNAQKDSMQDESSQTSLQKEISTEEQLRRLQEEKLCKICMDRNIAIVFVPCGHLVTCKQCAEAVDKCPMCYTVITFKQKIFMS

Dihydroorotate dehydrogenase (quinone), mitochondrial (Plasmodium falciparum (isolate 3D7)), sequence (Q08210 whole entry, looked up): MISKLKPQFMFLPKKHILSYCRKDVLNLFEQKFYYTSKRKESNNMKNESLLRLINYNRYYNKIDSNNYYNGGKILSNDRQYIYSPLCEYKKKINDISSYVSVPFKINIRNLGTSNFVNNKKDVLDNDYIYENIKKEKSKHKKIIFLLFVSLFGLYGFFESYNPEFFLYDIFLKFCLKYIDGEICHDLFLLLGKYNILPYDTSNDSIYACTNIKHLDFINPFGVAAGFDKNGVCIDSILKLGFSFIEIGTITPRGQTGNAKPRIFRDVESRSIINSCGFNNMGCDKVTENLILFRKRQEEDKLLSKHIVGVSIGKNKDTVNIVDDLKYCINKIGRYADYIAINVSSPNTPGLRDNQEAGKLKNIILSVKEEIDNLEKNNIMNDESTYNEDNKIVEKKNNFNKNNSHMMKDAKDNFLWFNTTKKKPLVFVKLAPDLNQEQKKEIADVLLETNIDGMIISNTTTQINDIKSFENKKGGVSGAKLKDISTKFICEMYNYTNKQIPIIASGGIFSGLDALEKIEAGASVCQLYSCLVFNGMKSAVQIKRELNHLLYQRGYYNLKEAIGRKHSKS

| Compound | z-score [1] | z-score [2] | z-score [3] | z-score [4] | z-score [5] | z-score [6] | z-score [7] | z-score [8] | z-score [9] | z-score [10] | z-score [11] | z-score [12] | z-score [13] | composite z-score [14] | z-score [15] | z-score [16] | z-score [17] | z-score [18] | z-score [19] | composite z-score [20] |
| --- | --- | --- | --- | --- | --- | --- | --- | --- | --- | --- | --- | --- | --- | --- | --- | --- | --- | --- | --- | --- |
| CCCCC(=C=CC[C@H](O)c1ccc(OCCO)cc1)C[C@H](O)c1cc(Cl)cc(Cl)c1O | -0.217 | -0.185 | -0.197 | -3.34 | -2.76 | -2.43 | -0.368 (inactive) | -0.773 | -0.349 | 1.17 (inactive) | 0.984 | -4.58 (inactive) | 0.437 (inactive) | -1.74 (inactive) | 0.579 (inactive) | -0.674 (inactive) | 0.947 (inactive) | 0.514 (inactive) | 1.36 | -0.0773 |
| Cc1ccccc1C(O)C1C=CC2C(=O)N(c3ccccc3)C(=O)C2N1Nc1ccc([N+](=O)[O-])cc1 (stereo not given) | -1.06 | -0.127 | -1.2 | -0.127 | -0.566 | -1.04 | -1.1 (inactive) | -0.247 | 0.585 | 0.306 (inactive) | -0.368 | -0.14 (inactive) | -0.327 (inactive) | 0.718 (inactive) | 1.29 (inactive) | -0.0035 (inactive) | -0.328 (inactive) | -0.316 (inactive) | -0.0045 | 0.167 |
| COc1cccc(/C=C(\C#N)C(=O)Nc2c(C)n(C)n(-c3ccccc3)c2=O)c1 | 2.14 | 1.12 | 1.01 | -0.485 | 0.101 | 0.778 | 0.159 (inactive) | 0.505 | -0.535 | -0.589 (inactive) | 0.665 | -1.81 (inactive) | -1.82 (inactive) | -1.14 (inactive) | 0.792 (inactive) | -0.6 (inactive) | 0.575 (inactive) | 1.15 (inactive) | 0.191 | 0.0775 |
| NC(=O)N1C(=O)C2C(C1=O)C1C=C(CCCO)C2C(C2CC2)N1Cc1cccc(OC(F)(F)F)c1 (stereo not given) | -0.307 | 0.0635 | 0.801 | -2.82 | 0.0097 | -0.348 | 0.418 (inactive) | 0.191 | 0.645 | -0.334 (inactive) | -0.807 | -1.33 (inactive) | -0.217 (inactive) | -1.26 (inactive) | -0.0585 (inactive) | -0.0011 (inactive) | -0.149 (inactive) | -0.508 (inactive) | -0.762 | 0.312 |
| O=C1OCCC/C=C\[C@H]2OC34C=CCN(c5ccc6ccccc6c5)C(=O)[C@H]3N(CCCO)C(=O)[C@@H]4C12 (stereo not given in full) | -0.416 | 1.34 | 0.275 | 0.392 | -0.686 | -0.36 | -0.41 (inactive) | -0.0534 | 1.37 | 0.252 (inactive) | -0.408 | 0.556 (inactive) | -0.104 (inactive) | -0.818 (inactive) | -0.636 (inactive) | -1.1 (inactive) | -0.0367 (inactive) | -0.0547 (inactive) | 0.375 | -0.332 |
| [N-]=[N+]=Nc1ccccc1C[C@]1(C(=O)NCc2ccccc2)COC(c2ccc(OCCCO)cc2)=N1 | -0.827 | -0.143 | -1.65 | -3.58 | -4.42 | 0.789 | 0.443 (inactive) | -1.17 | -2.33 | -1.41 (inactive) | -0.85 | 0.858 (inactive) | -5.51 (inactive) | 0.363 (inactive) | -0.0837 (inactive) | 2.15 (inactive) | 0.728 (inactive) | 0.161 (inactive) | -4.83 | 0.212 |
| COc1ccc(NC(=O)O[C@H]2[C@@H]3OC(=O)[C@H](Cc4cccc(Br)c4)C/C=C/C[C@@H](Cc4cccc(Br)c4)C(=O)O[C@H]3[C@@H](OC)O[C@@H]2CO)cc1 | -0.102 | -0.226 | 0.323 | -1.14 | -0.153 | 1.6 | -0.483 (inactive) | -0.897 | 0.329 | -0.981 (inactive) | -0.868 | -0.413 (inactive) | -0.37 (inactive) | 0.732 (inactive) | 0.47 (inactive) | 0.604 (inactive) | 0.365 (inactive) | 0.855 (inactive) | -0.517 | -0.555 |
| COC(=O)[C@@]1(Cc2ccccc2)[C@H]2c3cc(C(=O)N4CCCC4)n(CCSCCO)c3C[C@H]2CN1C(=O)c1ccccc1 | -0.52 | 0.629 | 0.422 | -0.451 | -0.874 | 0.59 | -1.19 (inactive) | 0.26 | 0.0172 | -0.845 (inactive) | -1.19 | 0.712 (inactive) | -1.63 (inactive) | -0.337 (inactive) | 0.824 (inactive) | 0.53 (inactive) | -1.01 (inactive) | -0.853 (inactive) | -1.68 | 0.361 |
